# Screens from PubChem.
# Giardia killer: kills Giardia lamblia; Giardia lamblia trophozoite viability; 340,000 compounds, 0.15% hits; activity change, % at 7.66 µM, hits read low; AID 540267; in the data active = activity change below about -80%; inconclusive = between about -30% and that limit;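 also: parasites exposed to compound for two days anaerobically before the ATP read; % is scaled to controls: 0 for no effect and ±100 for the full control effect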
#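 Media and compound were dispensed first, then trophozoites at 100 cells/well; plates sat 48 hrs at 37 deg C without oxygen before ATP luminescence reagent was added and read after 15-30 min at room temperature.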
# D3 antag: D3 dopamine receptor (human) antagonism; D3R cells, DiscoveRx beta-arrestin luminescence, antagonist mode; stronger effect = lower value; max response, negative = inhibition, %; 360,000 compounds, 2.5% hits; in the data active = max response below about -50%; inconclusive = no clear call, values can overlap the other calls; also: % is scaled to controls: 0 for no effect and ±100 for the full control effect
# Target sequence (P35462 whole entry, looked up): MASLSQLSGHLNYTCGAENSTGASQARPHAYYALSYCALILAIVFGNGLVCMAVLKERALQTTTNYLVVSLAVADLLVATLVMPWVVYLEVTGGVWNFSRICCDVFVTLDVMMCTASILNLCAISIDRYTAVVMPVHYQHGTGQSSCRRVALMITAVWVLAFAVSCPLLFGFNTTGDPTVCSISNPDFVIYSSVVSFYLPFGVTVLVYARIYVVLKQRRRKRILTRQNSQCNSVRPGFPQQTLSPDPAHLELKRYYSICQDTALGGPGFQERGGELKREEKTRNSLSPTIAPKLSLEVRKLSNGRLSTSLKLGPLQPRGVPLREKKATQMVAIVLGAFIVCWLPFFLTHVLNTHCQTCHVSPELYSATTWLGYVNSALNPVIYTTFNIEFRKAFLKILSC
#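 Cells expressing the human receptor were seeded at 1500 cells/well, incubated overnight at 37 degrees C in 5% CO2, then exposed to library compounds with dopamine controls for 90 minutes at 37 degrees C before luminescent detection.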
# B2AR arrestin: beta2AR (human) beta-arrestin recruitment activity; beta-arrestin recruitment to beta2AR, cell-based reporter; 330,000 compounds, 0.02% hits; P07550; Potency, µM (doses to about 46.1 µM), without a hit: at the top dose activation, most hits filed as activators; active = well fitted activation curve with a large enough effect; inconclusive = small, poorly fitted or top-dose-only effect;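 also: potency is read from the fitted curve at half-maximal effect; 0% = DMSO controls and full agonism = EC100 isoproterenol or metaproterenol; nearly all actives have a fitted effect of over 65% in size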
# DRD3 agonist: activates the human D3 dopamine receptor. P35462. max activation, %. 410,000 compounds, 0.58% hits. D3R DiscoveRx beta-arrestin cells, luminescence, 90 min. AID 652048; in the data active = max activation above about 30%; also: 0% is about no effect
#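 Agonist mode: compounds and dopamine controls were applied to plated cells for 90 min at 37 degrees C after an overnight attachment at 1500 cells/well. Luminescent read-out followed 30 - 60 minutes at room temperature with DiscoveRx detection reagent.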
# * hit, by the source's call; ? = inconclusive; / = no result given. Compounds with a hit are over-represented: about 2.8% of the library has one in this group of screens.
SMILES,Giardia killer,D3 antag,B2AR arrestin,DRD3 agonist
Cc1cccc(C(=O)n2nc(C)c(S(=O)(=O)N3CCOCC3)c2C)c1,/,/,/,-13
O=C(NC1CCN(Cc2ccccc2)CC1)c1cccc(S(=O)(=O)Nc2ccc(Br)cc2)c1,4,-57*,0%,-31
NNC(=O)CN1C(c2ccc(Cl)cc2)=Nc2ccc(Br)cc2C1c1ccccc1 (stereo unspecified),-3,-59*,0%,-9
CCCN1Cc2cccc(C(=O)Nc3ccccc3F)c2C1=O,/,/,/,-8
Cc1cccc(C)c1NC(=O)c1ccc([N+](=O)[O-])s1,?,-29,-1%,-7
CCOc1ccc(NC(=O)c2ccc(-c3nc(COc4ccccc4)c(C)o3)cc2)cc1,/,/,/,-4
Cc1ccc(NC(=O)Cn2cc(S(=O)(=O)N3CCCC3)c(S(=O)(=O)N3CCCC3)c2)cc1F,/,/,/,3
Cc1ccc(C(=O)NC2CCN(Cc3ccccc3)CC2)cc1S(=O)(=O)N1CCOCC1,12,-67*,-1%,-34
CC(C)(C)C1CCC(=NNC(=O)C2COc3ccccc3O2)CC1 (stereo unspecified),46,-14,0%,-6
CCOC(=O)N1CCc2c(sc(NCc3cc(OC)ccc3OC)c2C(=O)Nc2cc(OC)ccc2OC)C1,/,/,/,2
CCc1ccc(OCC(=O)NC(NC(=S)Nc2ccccc2C)C(Cl)(Cl)Cl)cc1 (stereo unspecified),8,-57*,0%,-20
COc1cc(Cl)c(C)cc1NC(=O)Cn1ncc2c(=O)oc3ccccc3c21,/,/,/,-8
COc1cc(O)c(C(CCN2CCN(c3ccccc3)CC2)c2ccc3c(c2)OCO3)c(OC)c1 (stereo unspecified),-14,-108*,1%,-63
Cc1ccc(NC(=S)NC(=O)c2ccc(-c3ccc(Cl)cc3)o2)c(O)c1,1,-101*,0%,-16
CCOC(=O)C1CCN(Cc2cnc(Oc3ccc(Cl)cc3C)s2)CC1,2,-58*,0%,-21
COc1ccc(CN2CCC(C)(Oc3ccc(C(C)=O)cc3)C2)c2ccccc12 (stereo unspecified),/,-21,/,-2
Cc1cccnc1NCc1ccc(O)c2ncccc12,6,-51*,?,-19
Brc1cccc(CN2CCN(c3ncccn3)CC2)c1,7,-13,0%,4
COc1ccccc1NC(=O)c1nnn(Cc2ccccc2)c1NC(C)=O,-29,-70*,0%,-6
CC1=C(C(=O)O)N2C(=O)[C@@H](NC(=O)[C@H](N)C3=CCC=CC3)[C@H]2SC1,/,/,/,-22
CN(CC(=O)N1CCCc2c1c(=O)oc1ccc(O)cc21)Cc1ccccc1,5,-68*,0%,-11
C=CCNCCOCCOc1ccc(C)cc1Br,7,?,0%,-8
CCOC(=O)C(NC(=O)NCc1ccccc1)(OCC)C(F)(F)F (stereo unspecified),9,0,-1%,-2
O=C(Nc1ccc2c(c1)N(S(=O)(=O)c1cccs1)CCC2)c1c(F)cccc1F,-6,-3,0%,-9
CCCn1cnc2c(c1=O)c1nc3ccccc3nc1n2CCC1=CCCCC1,/,/,-1%,/
SMILES,Giardia killer,D3 antag,B2AR arrestin,DRD3 agonist
CCOC(=O)c1ccc(NC(=O)c2c(NCc3cccs3)sc3c2CCCCC3)cc1,/,/,/,-14
O=[N+]([O-])c1ccc2cccnc2c1,/,-19,/,4
CC(C)C[C@H](NC(=O)CNC(=O)[C@H](Cc1ccc(O)cc1)NC(=O)[C@H](CO)NC(=O)[C@H](Cc1c[nH]c2ccccc12)NC(=O)[C@H](Cc1cnc[nH]1)NC(=O)[C@@H]1CCC(=O)N1)C(=O)N[C@@H](CCCN=C(N)N)C(=O)N1CCC[C@H]1C(=O)NCC(N)=O (stereo in doubt),/,/,/,9
CCN(CC)CCOC(=O)c1c(C)oc2ccc(O)cc12,-6,-72*,0%,-15
Cc1ccc2nc(/C(C#N)=C\c3cc(C)n(-c4cccc([N+](=O)[O-])c4)c3C)[nH]c2c1,0,-53*,0%,-62
COc1ccccc1C(=O)Nc1ccccc1OCc1cc(=O)n2ccccc2n1,/,/,/,5
